Results as given in PubChem BioAssay (NCI).
This is part of a sample that, as a whole, favours compounds with a hit. Of some 83,000 tested, about 20% had one in any assay.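 Values shown are percent growth following 48 h exposure of cells in 96-well plates to a single concentration of compound; below 10 was considered active.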 Calls of active or inactive are those of the source.

What was measured:
Test in all cases: NCI-60 one-dose screen, 48 h (100 = growth as untreated, 0 = no growth, -100 = all killed)
Details in all cases: 10 µM unless noted
NCI-H23 lung = test system: NCI-H23 lung
NCI-H226 lung = test system: NCI-H226 lung
NCI-H322M lung = test system: NCI-H322M lung
HOP-62 NSCLC = test system: HOP-62 NSCLC
NCI-H460 lung = test system: NCI-H460 lung
HOP-92 NSCLC = test system: HOP-92 NSCLC
NCI-H522 lung = test system: NCI-H522 lung
A549/ATCC NSCLC = test system: A549/ATCC NSCLC
786-0 renal = test system: 786-0 renal
COLO 205 colon = test system: COLO 205 colon

Measured: growth

NC(=O)c1c(NC(=O)c2ccc(Cl)cc2)sc2c1CCC(=O)C2
inactive: NCI-H23 lung 51.6% | NCI-H226 lung 97.8% | NCI-H322M lung 94% | HOP-62 NSCLC 106% | NCI-H460 lung 100% | HOP-92 NSCLC 77.4% | A549/ATCC NSCLC 98.5% | 786-0 renal 94.3% | COLO 205 colon 75.9%
active: NCI-H522 lung 7.79%

Cc1ccc(S(=O)(=O)n2cc(C3C(Cl)C(=O)N3c3ccc(N4CCOCC4=O)cc3)c3ccccc32)cc1 (stereo not given)
inactive: NCI-H23 lung 52.5% | NCI-H226 lung 72.3% | NCI-H322M lung 86.7% | HOP-62 NSCLC 67.6% | NCI-H460 lung 97.2% | HOP-92 NSCLC 49.8% | NCI-H522 lung 63.7% | A549/ATCC NSCLC 79.6% | 786-0 renal 86% | COLO 205 colon 108%

OC(c1ccccc1)(c1ccccc1)c1ccccc1-c1ccccc1
inactive: NCI-H23 lung 83.9% | NCI-H226 lung 91.9% | NCI-H322M lung 101% | HOP-62 NSCLC 90.4% | NCI-H460 lung 93.1% | HOP-92 NSCLC 67.1% | NCI-H522 lung 75.9% | A549/ATCC NSCLC 81.8% | 786-0 renal 95.9% | COLO 205 colon 81%

O=C(/C=C/C12c3ccccc3C(c3ccccc31)C1C(=O)NC(=O)C12)c1ccccn1 (stereo not given)
active: NCI-H23 lung -8.66% | NCI-H322M lung -4.26% | HOP-62 NSCLC -22.7% | NCI-H460 lung -18.5% | HOP-92 NSCLC -12.4% | NCI-H522 lung 7.45% | A549/ATCC NSCLC 6.07% | 786-0 renal 1.59% | COLO 205 colon -50.5%
inactive: NCI-H226 lung 48.5%

O=C(CCC(=O)c1nc2ncccc2[nH]1)NN1C(=O)CSC1c1ccc(Cl)cc1 (stereo not given)
inactive: NCI-H23 lung 91.4% | NCI-H226 lung 95.9% | NCI-H322M lung 93.5% | HOP-62 NSCLC 93.9% | NCI-H460 lung 102% | HOP-92 NSCLC 111% | NCI-H522 lung 83% | A549/ATCC NSCLC 97.3% | 786-0 renal 101% | COLO 205 colon 116%

O=C(CCl)Nc1ccc2c(Nc3cc(O)ccc3Cl)ncnc2c1
active: NCI-H23 lung -74% | NCI-H226 lung -35% | NCI-H322M lung 5.63% | HOP-62 NSCLC -63.5% | NCI-H460 lung -54.8% | HOP-92 NSCLC -85% | NCI-H522 lung -65.8% | A549/ATCC NSCLC -56.9% | 786-0 renal -89.8% | COLO 205 colon -51.9%

Cc1ccc(/C=C/C(=O)c2ccc(NC(=O)CSc3nc4c([nH]3)c(=O)n(C)c(=O)n4C)cc2)c(C)c1
active: HOP-92 NSCLC -35.2%
inactive: NCI-H23 lung 57.9% | NCI-H226 lung 47.2% | NCI-H322M lung 71.3% | HOP-62 NSCLC 20.4% | NCI-H460 lung 24.5% | NCI-H522 lung 32.5% | A549/ATCC NSCLC 33.6% | 786-0 renal 36% | COLO 205 colon 84.8%

COC(=O)/C(CCC=C(C)C)=C1\[C@@H](OC(C)=O)C[C@@]2(C)[C@H]1CC(=O)[C@H]1[C@@]3(C)CCC(N4CCCC4)[C@@H](C)[C@@H]3CC[C@@]12C (stereo not given in full)
inactive: NCI-H23 lung 91.5% | NCI-H226 lung 113% | NCI-H322M lung 99.6% | HOP-62 NSCLC 102% | NCI-H460 lung 101% | HOP-92 NSCLC 77.2% | NCI-H522 lung 102% | A549/ATCC NSCLC 104% | 786-0 renal 93.1% | COLO 205 colon 106%

COc1ccc(/C=C/C(=O)c2cc3c(N)c(C(=O)Nc4ccc(OC)cc4)sc3nc2C)cc1
active: NCI-H460 lung -6.51% | NCI-H522 lung -29.6% | COLO 205 colon -47.7%
inactive: NCI-H23 lung 32.7% | NCI-H226 lung 49.4% | NCI-H322M lung 36.4% | HOP-62 NSCLC 49.2% | HOP-92 NSCLC 97.7% | A549/ATCC NSCLC 13.5% | 786-0 renal 27.7%

Cn1cc(-c2nonc2-c2c[nH]c3ccc(F)cc23)c2cc(Br)ccc21
inactive: NCI-H23 lung 52.7% | NCI-H226 lung 79.5% | NCI-H322M lung 44.9% | HOP-62 NSCLC 40.5% | NCI-H460 lung 19.8% | HOP-92 NSCLC 76% | NCI-H522 lung 14.8% | A549/ATCC NSCLC 35.9% | 786-0 renal 45.9% | COLO 205 colon 54%

CCCCCCCCNc1cc2c3c(c1)CCCN3CCC2
active: NCI-H23 lung -9.97% | HOP-92 NSCLC -5.51% | NCI-H522 lung -28.4% | COLO 205 colon 3.21%
inactive: NCI-H226 lung 39.1% | NCI-H322M lung 111% | HOP-62 NSCLC 27% | NCI-H460 lung 16.9% | A549/ATCC NSCLC 76.4% | 786-0 renal 42.7%

O=C1NC(=O)c2c1c1c3ccccc3[nH]c1c1oc3cc(Br)ccc3c21
inactive: NCI-H23 lung 76.2% | NCI-H226 lung 58.9% | NCI-H322M lung 75.7% | HOP-62 NSCLC 65.9% | NCI-H460 lung 36.8% | HOP-92 NSCLC 87.9% | NCI-H522 lung 50.6% | A549/ATCC NSCLC 84.7% | 786-0 renal 81.7% | COLO 205 colon 72.3%

CCOC(=O)c1ccc2c(c1)c1c(C)c3ccncc3c(C)c1n2C
active: NCI-H23 lung -26.4% | NCI-H226 lung -37.1% | HOP-62 NSCLC -16.1% | NCI-H460 lung -5.22% | HOP-92 NSCLC 1.34% | NCI-H522 lung -52.6% | A549/ATCC NSCLC 8.4% | COLO 205 colon -44.7%
inactive: NCI-H322M lung 18.1% | 786-0 renal 16.7%

O=C(O)C1CN(c2cccc(Cl)c2)N(c2cccc(Cl)c2)C1=O (stereo not given)
inactive: NCI-H23 lung 89.8% | NCI-H226 lung 92.8% | NCI-H322M lung 83.9% | HOP-62 NSCLC 88% | NCI-H460 lung 102% | HOP-92 NSCLC 101% | NCI-H522 lung 87.1% | A549/ATCC NSCLC 105% | 786-0 renal 96.5% | COLO 205 colon 94.5%

N#CC(C#N)N=Nc1ccc(Cl)cc1Cl
inactive: NCI-H23 lung 86.2% | NCI-H226 lung 97.7% | NCI-H322M lung 107% | HOP-62 NSCLC 80.7% | NCI-H460 lung 105% | NCI-H522 lung 39.3% | A549/ATCC NSCLC 105% | 786-0 renal 91.2% | COLO 205 colon 67.2%
active: HOP-92 NSCLC -26.5%

CCN1C(=O)N(CC)C2C1NN=c1s/c(=C3\C(=O)N(CCc4ccccc4)c4ccccc43)c(=O)n12 (stereo not given)
active: NCI-H460 lung 1.95% | NCI-H522 lung -5.28% | COLO 205 colon 7.44%
inactive: NCI-H23 lung 22.7% | NCI-H226 lung 24.8% | NCI-H322M lung 36.1% | HOP-62 NSCLC 24.4% | HOP-92 NSCLC 38.1% | A549/ATCC NSCLC 16.1% | 786-0 renal 22.1%

O=C1CCCc2nc3sc4c(=O)n(-c5ccccc5Cl)nnc4c3cc21
inactive: NCI-H23 lung 101% | NCI-H226 lung 89.1% | NCI-H322M lung 101% | HOP-62 NSCLC 94.3% | NCI-H460 lung 100% | HOP-92 NSCLC 94.9% | NCI-H522 lung 74.5% | A549/ATCC NSCLC 80% | 786-0 renal 86.6% | COLO 205 colon 105%

O=C(Cn1nnc2ccccc21)Nc1ccc(-c2nc3ccccc3s2)cc1
inactive: NCI-H23 lung 80.7% | NCI-H226 lung 67.5% | NCI-H322M lung 103% | HOP-62 NSCLC 101% | NCI-H460 lung 83% | HOP-92 NSCLC 73.1% | NCI-H522 lung 79.3% | A549/ATCC NSCLC 93.6% | 786-0 renal 95% | COLO 205 colon 105%

N#Cc1c(-c2ccccc2)nc2c(c(-c3ccccc3)nn2-c2ccccc2)c1-c1ccc(N2CCOCC2)cc1
inactive: NCI-H23 lung 96.9% | NCI-H226 lung 92.7% | NCI-H322M lung 92.3% | HOP-62 NSCLC 95.3% | NCI-H460 lung 92.5% | HOP-92 NSCLC 85.8% | NCI-H522 lung 92% | A549/ATCC NSCLC 77.2% | 786-0 renal 86.3% | COLO 205 colon 79.6%

N#Cc1nc2c(S(=O)(=O)c3ccccc3)c(N)n(Cc3cccnc3)c2nc1C#N
inactive: NCI-H23 lung 88.5% | NCI-H226 lung 97.7% | NCI-H322M lung 91.7% | NCI-H460 lung 113% | NCI-H522 lung 46.8% | A549/ATCC NSCLC 90.1% | 786-0 renal 106% | COLO 205 colon 92.3%
active: HOP-62 NSCLC -8.31% | HOP-92 NSCLC -14.8%

CC(C)[C@@]12C[C@@H](OC(=O)COC(=O)c3ccccc3)[C@@](C)(O1)[C@@H]1CC[C@@H](C)[C@H]1[C@@H]2OC(=O)/C=C/c1ccccc1
inactive: NCI-H23 lung 90.1% | NCI-H226 lung 64.4% | NCI-H322M lung 87% | HOP-62 NSCLC 89.5% | NCI-H460 lung 95.3% | HOP-92 NSCLC 76.9% | NCI-H522 lung 80.9% | A549/ATCC NSCLC 80.9% | 786-0 renal 68.7% | COLO 205 colon 108%

CCN(CC)c1ccc(/C=N/NC(=O)c2ccc(Nc3ccnc(C(F)(F)F)c3)cc2)c(O)c1
inactive: NCI-H23 lung 31% | NCI-H322M lung 15.3% | HOP-62 NSCLC 25.6% | HOP-92 NSCLC 42.4% | NCI-H522 lung 49.7% | A549/ATCC NSCLC 33.4%
active: NCI-H226 lung -3.5% | NCI-H460 lung -4.66% | 786-0 renal -16.2% | COLO 205 colon -18%

CCCCCCCC/C=C\CCCCCCCCOc1ccc(CC(=O)NCC[N+](C)(C)C)cc1
inactive: NCI-H23 lung 67.2% | NCI-H226 lung 70% | NCI-H322M lung 85.6% | HOP-62 NSCLC 24.3% | NCI-H460 lung 29.9% | HOP-92 NSCLC 62.3% | NCI-H522 lung 50.7% | A549/ATCC NSCLC 74.1% | 786-0 renal 59.6%
active: COLO 205 colon -69.1%

COc1ccc(C2C(C#N)=C(N)Oc3c2sc2c(Br)cccc32)cc1 (stereo not given)
inactive: NCI-H23 lung 36.3% | NCI-H226 lung 49.2% | NCI-H322M lung 30% | HOP-62 NSCLC 23.7% | NCI-H460 lung 12.9% | HOP-92 NSCLC 47% | A549/ATCC NSCLC 35.5% | 786-0 renal 29.6%
active: NCI-H522 lung -6.29% | COLO 205 colon 2.31%
